Screening results as filed in PubChem.
This is a sample that favours compounds with a hit; in the whole collection about 1.5% have one here.
rTrxR1 inhibitor = rat TrxR1 inhibition. 1% of 390,000 active. recombinant rTrxR1, NADPH fluorescence consumption, selenite substrate. Potency, µM (series often up to 114 µM), actives largely listed as inhibitors; note: nearly all actives have a fitted effect of over 65% in size
Target sequence (O89049 whole entry, looked up): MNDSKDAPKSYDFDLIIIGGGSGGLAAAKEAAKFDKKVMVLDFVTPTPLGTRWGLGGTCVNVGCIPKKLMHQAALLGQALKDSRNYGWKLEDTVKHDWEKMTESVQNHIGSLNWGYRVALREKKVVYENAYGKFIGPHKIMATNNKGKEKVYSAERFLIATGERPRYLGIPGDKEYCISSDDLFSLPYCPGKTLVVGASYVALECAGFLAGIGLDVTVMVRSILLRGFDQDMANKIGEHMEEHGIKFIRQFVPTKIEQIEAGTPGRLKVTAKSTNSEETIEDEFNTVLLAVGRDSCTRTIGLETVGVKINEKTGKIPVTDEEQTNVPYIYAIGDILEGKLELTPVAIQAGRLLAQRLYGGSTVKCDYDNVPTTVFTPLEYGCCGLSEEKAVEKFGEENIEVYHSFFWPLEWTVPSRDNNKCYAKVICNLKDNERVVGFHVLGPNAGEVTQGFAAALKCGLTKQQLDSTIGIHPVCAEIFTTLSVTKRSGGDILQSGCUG
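Rat TrxR1 (90 nM in the dispensed reagent) was pre-reduced with 400 uM NADPH for 5 min at room temperature, then incubated with compound for 15 min. After 400 uM selenite was added, NADPH fluorescence (Ex 340/Em 450 nm) was followed for 8 min.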
Giardia kill = kills Giardia lamblia | Giardia lamblia trophozoite viability | activity change, % at 7.66 µM, hits read low | 0.15% of 340,000 active; in the data active = activity change below about -80%; inconclusive = between about -30% and that limit;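 note: parasites exposed to compound for two days anaerobically before the ATP read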
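Compounds were tested on trophozoites seeded at 100 cells/well and held 48 hrs at 37 deg C anaerobically. An ATP-based luminescent kit measured the remaining live cells.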
PI4K2A block = PI4K2A (human) kinase inhibition; 0.13% of 420,000 active; Q9BTU6; AID 1346378; purified PI4K2A, ADP-Glo luminescence, 1 h; active compounds read low; activity change, negative = inhibition, % at 76.9 µM; in the data active = activity change below about -50%; inconclusive = mostly about -30% to -49%
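PI4K2A activity was measured by ADP-Glo luminescence: enzyme (4 ug/mL stock) and phosphatidylinositol (1.2 mM stock) in Tris pH 7.5/MgCl2/EGTA/Triton X-100 buffer were reacted with ATP (300 microM stock) for one hour at ambient temperature.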
Coupling enz = counter-screen for Giardia aldolase inhibitors: coupling enzyme system. activity change, negative = inhibition, % at 58.2 µM, hits read low. coupling enzyme system counterscreen, AmpLite Red fluorescence. 0.67% of 290,000 active; in the data active = activity change below about -30%
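Fluorescence at 525 nm excitation and 598 nm emission measured inhibition of the coupled detection system without aldolase. Compounds (at 57.5 uM final) were preincubated 10 min at room temperature with coupling enzyme reagent before a 20 min substrate/AmpLite Red step.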
GALK inh = inhibitors of human galactokinase | 0.007% of 270,000 active | Potency, µM (top dose mostly 57.5 µM), hits mostly inhibitors | Purified GALK, Kinase-Glo residual ATP luminescence | P51570
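Human GALK (5 nM) with 35 uM ATP and 100 uM galactose in 20 mM HEPES pH 8.0, 5 mM MgCl2, 60 mM NaCl, 1 mM DTT, 0.01% BSA. After 1 h at room temperature, leftover ATP was read by Kinase-Glo Plus luminescence.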
TrxR1 substrate = is turned over as a substrate by rat TrxR1; O89049; purified TrxR1 substrate turnover, NADPH consumption readout; Potency, µM (series often up to 114 µM); 0.01% of 390,000 active; AID 588456; note: nearly all actives have a fitted effect of over 50% in size
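Rat TrxR1, dispensed at 90 nM, was prereduced with 400 uM NADPH (final) for 5 min at ~22 deg C, then incubated with compound 15 min before 400 uM selenite. A first-read NADPH fluorescence drop versus no-compound background flagged substrates.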
Numbers stand for hits; – = inactive; ? = inconclusive; · = no result shown; [ ] = remark or other dose. Unless noted, calls come from the whole dose curve; as a rule, active = well fitted curve in the direction sought with a large enough effect; inconclusive = small, poorly fitted or top-dose-only effect, or another doubt; inactive = no such curve, though single readings can be large; an effect the other way counts as inactive or inconclusive.

SMILES | rTrxR1 inhibitor | Giardia kill | PI4K2A block | Coupling enz | GALK inh | TrxR1 substrate
CC(C)CC1C(=O)N2CCC[C@H]2[C@]2(O)O[C@](NC(=O)[C@@H]3C=C4c5cccc6[nH]c(Br)c(c56)C[C@H]4N(C)C3)(C(C)C)C(=O)N12 (stereo partly drawn) | – | – | · | · | · | –
CCC(C)C(C)(COC(N)=O)COC(N)=O (stereo not drawn) | · | · | – | · | · | ·
ClCCN(CCCl)c1ccc(/C=C/c2ccnc3ccccc23)cc1 | – | · | · | · | · | –
Cc1ccc(/C=C2\C(=O)NC(=S)N(c3ccc(F)cc3)C2=O)o1 | ? | – | – | – | – | –
CCOC(=O)C1CCN(/C=C2/C(=O)NC(=S)N(c3ccccc3F)C2=O)CC1 | – | – | – | – | – | –
CN1CCN(c2ccc([N+](=O)[O-])c3cccnc23)CC1 | – | -84 | – | – | – | –
CC(=O)[O][Hg][c]1ccccc1 | · | · | – | -48 | · | ·
Cc1ccc(/C=C2\C(=O)NC(=O)N(CC3CCCO3)C2=O)s1 (stereo not drawn) | 40µM | – | – | – | – | –
CN(C)C1C(=O)C(C(N)=O)C(=O)C2(O)C(=O)C3C(=O)c4c(O)cccc4C(C)(O)C3C(O)C12 (stereo not drawn) | · | · | · | – | · | ·
CC(C)[C@@]1(NC(=O)[C@@H]2C=C3c4cccc5[nH]cc(c45)C[C@H]3N(C)C2)O[C@@]2(O)[C@@H]3CCCN3C(=O)[C@H](Cc3ccccc3)N2C1=O | · | · | · | -40 | · | ·
CC(C)[C@@]1(NC(=O)[C@@H]2C[C@@H]3c4cccc5[nH]cc(c45)C[C@H]3N(C)C2)O[C@@]2(O)[C@@H]3CCCN3C(=O)[C@H](Cc3ccccc3)N2C1=O | ? | – | – | – | – | –
CCOC(=O)C1CCCN(c2ccc([N+](=O)[O-])c3nonc23)C1 (stereo not drawn) | – | -95 | – | – | – | –
O=[N+]([O-])c1ccccc1CCl | 45µM | – | – | · | · | –
CC(C)C[C@H]1C(=O)N2CCCC2[C@]2(O)O[C@](NC(=O)[C@@H]3C=C4c5cccc6[nH]cc(c56)CC4N(C)C3)(C(C)C)C(=O)N12 (stereo partly drawn) | ? | – | – | -38 | – | –
O=c1c(O)c(-c2ccc(O)c(O)c2)oc2c(O)c(O)cc(O)c12 | · | · | · | -57 | · | ·
C/C1=C\[C@@H](C)C/C=C/[C@H]2[C@@H]3O[C@]3(C)[C@@H](C)[C@H]3[C@H](Cc4c[nH]c5ccccc45)NC(=O)[C@]32C(=O)/C=C/C(=O)[C@@H]1O | ? | – | – | – | – | –
Nc1ncnc2c1ncn2[C@@H]1O[C@H](COP(=O)(O)OP(=O)(O)OP(=O)(O)O)[C@H]2OC3(O[C@H]21)C([N+](=O)[O-])=CC(=[N+]([O-])[O-])C=C3[N+](=O)[O-] (stereo partly drawn) | · | · | · | – | · | ·
CCC1(CC)CCNC1=O | · | · | · | – | · | ·
Cc1ccc(N2C(=O)NC(=O)/C(=C/c3cnc(-c4ccccc4)nc3)C2=O)cc1C | 6.3µM | – | – | – | · | –
CC(C)C[C@H](NC(=O)[C@H](CC(C)C)NC(=O)[C@H](Cc1ccccc1)NC(=O)[C@@H](N)Cc1ccc(O)cc1)C(=O)N[C@@H](CCCN=C(N)N)C(=O)N[C@@H](CC(N)=O)C(=O)N1CCC[C@H]1C(=O)O | · | · | · | – | · | ·
Cn1c(O)c(/C=C2\C=Nc3ccccc32)c(=O)n(C)c1=O | – | – | – | – | – | –
O=C1NC(=O)N(Cc2ccccc2)C(=O)/C1=C/C=C/c1ccco1 | ? | – | ? | – | – | –
COc1ccc(/C=C/C=C2C(=O)NC(=S)NC2=O)cc1 | 7.1µM | – | – | · | · | –
O=C1NC(=O)N(CCC2=CCCCC2)C(=O)/C1=C\c1cccs1 | 7.1µM | – | – | – | – | –
CC(C)c1ccc(N2C(=O)NC(=O)/C(=C\c3cnc(-c4ccccc4)nc3)C2=O)cc1 | 10µM | – | – | – | – | –
SMILES | rTrxR1 inhibitor | Giardia kill | PI4K2A block | Coupling enz | GALK inh | TrxR1 substrate
CN1C[C@@H](C(=O)N[C@@]2(C)O[C@]3(O)C4CCCN4C(=O)[C@@H](Cc4ccccc4)N3C2=O)C=C2c3cccc4[nH]cc(c34)C[C@@H]21 (stereo partly drawn) | · | · | · | -32 | · | ·
CC1=C2C(=O)C3C(CC=C4C[C@@H](O)CC[C@@]43C)[C@@H]2CC[C@]12O[C@@H]1C[C@H](C)CN[C@H]1C2C (stereo partly drawn) | · | · | · | – | · | ·
C=CCC1=C(C)C(OC(=O)C2C(C=C(C)C)C2(C)C)CC1=O (stereo not drawn) | · | · | – | · | · | ·
C[C@]12CC[C@H]3[C@@H](CCC4=CC(=O)CC[C@@H]43)[C@@H]1CC[C@@H]2OC(=O)CCc1ccco1 | · | · | – | · | · | ·
COc1ccc(C=C2C(=O)NC(=S)NC2=O)cc1OC | 7.1µM | – | – | · | · | –
O=C1NC(=S)NC(=O)C1=Cc1ccc2c(c1)CCN2CCCCl | 28µM | – | ? | – | – | –
C[N+](C)(C)CC#CCOC(=O)Nc1cccc(Cl)c1 | 2.7µM | – | – | – | · | –
CCOc1cc(OP(=S)(OC)OC)nc(CC)n1 | · | · | · | – | · | ·
Cc1cnc2c(C(=O)O)c(Cl)ccc2c1 | · | · | · | – | · | ·
CCCc1[nH][nH]c(=O)c1C(c1ccc(Cl)cc1)C(C#N)C#N (stereo not drawn) | 3.2µM | – | – | – | – | –
CC(C)N1C(=O)/C(=C/C=C/c2ccco2)C(=O)N(Cc2ccco2)C1=O | – | – | -59 | – | – | –
CC(C)c1ccc(N2C(=O)NC(=O)/C(=C\C=C\c3ccco3)C2=O)cc1 | – | – | – | – | – | –
CCOCCCn1c(N)c(C(=O)Nc2sc3c(c2C(=O)OC)CCCC3)c2nc3ccccc3nc21 | – | – | – | -45 | – | –
COCCCn1c(N)c(C(=O)NCCC(C)C)c2nc3ccccc3nc21 | – | – | ? | -46 | – | –
O=C1NC(=S)N(Cc2ccco2)C(=O)/C1=C\c1cccs1 | · | · | · | – | ? | ·
CCCN1CCCC(c2cccc(O)c2)C1 (stereo not drawn) | – | · | · | · | · | ·
NC(=O)C1CCN(/C=C2\C(=O)NC(=O)N(Cc3ccco3)C2=O)CC1 | – | – | – | – | – | –
CC1=CC2/C=C(\C)CCC(O)C(O)/C=C/C(=O)C23C(=O)NC(CC(C)C)C3C1C (stereo not drawn) | 16µM | – | – | – | – | –
Cn1cccc1/C=C1\C(=O)NC(=O)N(CCC2=CCCCC2)C1=O | – | – | – | – | – | –
CCCCC/C=C\C/C=C\C/C=C\CCCCC(=O)NCCO | · | · | · | – | · | ·
CCCCn1c(NC(=O)c2ccco2)c(C(=O)OCC)c2nc3ccccc3nc21 | ? | – | ? | -46 | – | –
Cc1cccc(N2C(=O)NC(=O)/C(=C\c3cnc(-c4ccccc4)nc3)C2=O)c1 | 10µM | – | – | – | – | –
C=CCN1C(=O)/C(=C/c2cccs2)C(=O)NC1=S | 10µM | – | – | – | – | –
O=C(O)Cc1cccnc1C(=O)O | · | · | · | -68 | · | ·
